According to PubChem BioAssay AID2057 (The Scripps Research Institute Molecular Screening Center, 2009):
The campaign covered roughly 320,000 compounds. About 2,100 (0.66%) were called active. The sample holds actives, similar compounds and a random draw of the others, so the mix is not that of the screen.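 The calls were made as follows: active = inhibition above the mean inhibition of all tested compounds plus 3 SD, set per campaign (cut at about 40% in these data); inactive = the rest.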

Biological target: Induced myeloid leukemia cell differentiation protein Mcl-1 (Homo sapiens) (UniProt Q07820)
Sequence (Q07820 whole entry, looked up): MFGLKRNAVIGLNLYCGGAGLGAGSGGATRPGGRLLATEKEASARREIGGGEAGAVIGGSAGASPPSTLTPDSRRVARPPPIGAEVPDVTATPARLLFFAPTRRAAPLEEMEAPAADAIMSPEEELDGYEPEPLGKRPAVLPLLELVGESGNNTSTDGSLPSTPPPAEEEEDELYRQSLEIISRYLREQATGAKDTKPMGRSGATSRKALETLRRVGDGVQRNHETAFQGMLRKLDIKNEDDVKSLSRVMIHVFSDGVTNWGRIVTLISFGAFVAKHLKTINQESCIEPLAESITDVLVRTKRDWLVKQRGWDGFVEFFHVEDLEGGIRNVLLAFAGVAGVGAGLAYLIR
Experiment: MCL1-BIM peptide interaction disruptors – biochemical, fluorescence polarization, primary screen (AID 2057);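 also: 0% = DMSO wells and 100% = unlabeled Bim-BH3 peptide control; higher means more loss of mP so more displacement of Bim peptide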
Settings: GST-MCL1 / FITC-Bim-BH3 fluorescence polarization; at 10.9 µM; hits give high values

Question: With `COc1cccc(N2C(=O)NC(=O)/C(=C\c3cn(C)c4ccccc34)C2=O)c1` as the molecule, how does the inhibition read?
Answer: 55% (active)

Question: For `O=C1NC(=O)N(c2ccccc2)C(=O)/C1=C/c1ccc([N+](=O)[O-])s1`, which inhibition is on record?
Answer: 44.1% (active)

Question: Which inhibition does the source give for `COc1ccc(N2C(=O)/C(=C/c3ccco3)C(=O)NC2=S)cc1` here?
Answer: 53.9% (active)

Question: `CCOP(=S)(OCC)SCOC(=O)NCC(=O)OC` was tested. Which inhibition did it give?
Answer: 6.09% (inactive)

Question: `C=CCN1C(=O)C2(C(C(=O)OCC)=C(N)Oc3c2c(=O)oc2ccccc32)c2ccccc21` (stereo not given) was tested. Which inhibition did it give?
Answer: 1.78% (inactive)

Question: `COc1ccc(CN2C(=O)NC(=O)/C(=C\c3ccc(OC)c(OC)c3OC)C2=O)cc1` was tested. Which inhibition did it give?
Answer: -3.16% (inactive)

Question: `O=C(CCC(=O)N1C[C@H]2C[C@@H](C1)c1cccc(=O)n1C2)NCc1ccccc1C(F)(F)F` was tested. Which inhibition did it give?
Answer: 2.96% (inactive)

Question: How did the inhibition turn out when `CN(c1ccccc1)c1ccc([N+](=O)[O-])c2nonc12` was run?
Answer: -24.9% (inactive)

Question: Which inhibition does the source give for `Cc1cc(/C=C2/C(=O)NC(=O)N(Cc3ccco3)C2=O)c(C)n1-c1ccc(C(=O)O)cc1` here?
Answer: -11.8% (inactive)

Question: For `Cc1ccccc1N1C(=O)NC(=O)/C(=C\c2cc(C)n(C)c2C)C1=O`, which inhibition is on record?
Answer: 1.23% (inactive)

Question: Which inhibition does the source give for `Cc1cccc(OP(=O)(Oc2cccc(C)c2)OC(c2ccccc2)C(F)(F)F)c1` (stereo not given) here?
Answer: 2.04% (inactive)

Question: Which inhibition does the source give for `Cc1c(C(=O)O)cccc1-n1c(C)cc(/C=C2\C(=O)NC(=O)N(c3ccc4c(c3)OCO4)C2=O)c1C` here?
Answer: 2.52% (inactive)

Question: How did the inhibition turn out when `Cc1ccc(C)c(NC2=NCCCS2)c1` was run?
Answer: 0.88% (inactive)

Question: With `CCN(CC)C(=O)Oc1ccc(NC(=O)N2CCOCC2)cc1` as the molecule, how does the inhibition read?
Answer: 3.93% (inactive)

Question: How did the inhibition turn out when `COc1cccc(OC)c1C(=O)NC(=S)N1C[C@H]2C[C@H](C1)c1cccc(=O)n1C2` was run?
Answer: 9.55% (inactive)
